# Laboratory results published in article PMC11062922 (Nature Chemical Biology, 2023).
# Where two headings read alike, the source gives them in different places.
# What was measured:
# DAPK3 = test system: DAPK3; design: species or system human, MV4-11 + K-562 + COLO205 + SK-N-BE2 + OVCAR-8; conditions: read-out: apparent Kd; compound concentrations: 100 nM and 1000 nM (sheet 'Samples'), CATDS: 6.6145961365307402E-3; n = 1
# TESK1 = test system: TESK1; design: species or system human, MV4-11 + K-562 + COLO205 + SK-N-BE2 + OVCAR-8; conditions: read-out: apparent Kd; compound concentrations: 100 nM and 1000 nM (sheet 'Samples'), CATDS: 1.6628532352141699E-2; n = 1
# TUBB6 = test system: TUBB6; design: species or system human, MV4-11 + K-562 + COLO205 + SK-N-BE2 + OVCAR-8; conditions: read-out: apparent Kd; compound concentrations: 100 nM and 1000 nM (sheet 'Samples'), CATDS: 3.8955620012379099E-3; n = 1
# CSNK2A2 = conditions: compound concentrations:3nM, 10nM, 30nM, 100nM, 300nM, 1000nM, 3000nM, 30000nM,R2:0.98972333089258602,slope:1.29833762231974,EC50 Standard Error, by the legend:Standard error of the EC50 estimation as provided by the drc package.
# CSNK2B = conditions: compound concentrations:3nM, 10nM, 30nM, 100nM, 300nM, 1000nM, 3000nM, 30000nM,R2:0.92635600361285697,slope:3.98443256783656,EC50 Standard Error, by the legend:Standard error of the EC50 estimation as provided by the drc package.
# EIF3J = conditions: compound concentrations:3nM, 10nM, 30nM, 100nM, 300nM, 1000nM, 3000nM, 30000nM,R2:0.88928942104591402,slope:1.5975809400026999,EC50 Standard Error, by the legend:Standard error of the EC50 estimation as provided by the drc package.
# IRAK3 = conditions: compound concentrations:3nM, 10nM, 30nM, 100nM, 300nM, 1000nM, 3000nM, 30000nM,R2:0.92660925835613905,slope:0.92534849669637798,EC50 Standard Error, by the legend:Standard error of the EC50 estimation as provided by the drc package.
# NQO2 = conditions: compound concentrations:3nM, 10nM, 30nM, 100nM, 300nM, 1000nM, 3000nM, 30000nM,R2:0.94793507341518402,slope:1.3847657393086299,EC50 Standard Error, by the legend:Standard error of the EC50 estimation as provided by the drc package.
# NME2;NME2P1 = test system: NME2;NME2P1; design: species or system human, MV4-11 + K-562 + COLO205 + SK-N-BE2 + OVCAR-8; conditions: read-out: apparent Kd, n = 1
# IARS = test system: IARS; design: species or system human, MV4-11 + K-562 + COLO205 + SK-N-BE2 + OVCAR-8; conditions: read-out: apparent Kd, compound concentrations: 100 nM and 1000 nM (sheet 'Samples'), n = 1
# NNT = test system: NNT; design: species or system human, MV4-11 + K-562 + COLO205 + SK-N-BE2 + OVCAR-8; conditions: read-out: apparent Kd, compound concentrations: 100 nM and 1000 nM (sheet 'Samples'), n = 1
# MCM5 = test system: MCM5; design: species or system human, MV4-11 + K-562 + COLO205 + SK-N-BE2 + OVCAR-8; conditions: read-out: apparent Kd, compound concentrations: 100 nM and 1000 nM (sheet 'Samples'), n = 1
# CDC42 = test system: CDC42; design: species or system human, MV4-11 + K-562 + COLO205 + SK-N-BE2 + OVCAR-8; conditions: read-out: apparent Kd, n = 1
# PRKACG = test system: PRKACG; design: species or system human, MV4-11 + K-562 + COLO205 + SK-N-BE2 + OVCAR-8; conditions: read-out: apparent Kd, compound concentrations: 100 nM and 1000 nM (sheet 'Samples'), n = 1
# ADK = test system: ADK; design: species or system human, MV4-11 + K-562 + COLO205 + SK-N-BE2 + OVCAR-8; conditions: read-out: apparent Kd, compound concentrations: 100 nM and 1000 nM (sheet 'Samples'), n = 1
# PKM = test system: PKM; design: species or system human, MV4-11 + K-562 + COLO205 + SK-N-BE2 + OVCAR-8; conditions: read-out: apparent Kd, n = 1
# EIF2AK1 = test system: EIF2AK1; design: species or system human, MV4-11 + K-562 + COLO205 + SK-N-BE2 + OVCAR-8; conditions: read-out: apparent Kd, n = 1
# MTHFD1 = test system: MTHFD1; design: species or system human, MV4-11 + K-562 + COLO205 + SK-N-BE2 + OVCAR-8; conditions: read-out: apparent Kd, compound concentrations: 100 nM and 1000 nM (sheet 'Samples'), n = 1
# GALK1 = test system: GALK1; design: species or system human, MV4-11 + K-562 + COLO205 + SK-N-BE2 + OVCAR-8; conditions: read-out: apparent Kd, compound concentrations: 100 nM and 1000 nM (sheet 'Samples'), n = 1
# RAB5C = test system: RAB5C; design: species or system human, MV4-11 + K-562 + COLO205 + SK-N-BE2 + OVCAR-8; conditions: read-out: apparent Kd, n = 1
# [1] = compound concentrations:100 nM and 1000 nM (sheet 'Samples')
molecule,measurement,setting,value
O=C1N=C(NCCc2ccc(Cl)cc2)S/C1=C\c1ccc2ncccc2c1 [RO4498479-000],potency estimated from few doses,DAPK3,2110 nM
Cn1ncc2c(N)ncnc21 [SKF-18267],potency estimated from few doses,TESK1,136 nM
same,potency estimated from few doses,TUBB6,1430 nM
Entospletinib,EC50,CSNK2A2,1310 nM
same,Kd,CSNK2A2; read-out: apparent Kd,1310 nM
same,EC50,CSNK2B,941 nM
same,Kd,CSNK2B; read-out: apparent Kd,941 nM
same,EC50,EIF3J,1610 nM
same,Kd,EIF3J; read-out: apparent Kd,1610 nM
same,EC50,IRAK3,4.71 µM
same,Kd,IRAK3; read-out: apparent Kd,2030 nM
same,EC50,NQO2,295 nM
same,Kd,NQO2; read-out: apparent Kd,131 nM
Cc1cccc(Nc2nc(N[C@H]3CCNC3)ncc2C(N)=O)c1.Cl [GSK2197149A],potency estimated from few doses,NME2;NME2P1; [1],1460 nM
O=C(O)C(F)(F)F.O=c1[nH]ccc2nc(N[C@@H]3CCNC3)nc(Nc3ccc4c(c3)S(=O)(=O)CC4)c12 [GSK2181306A],potency estimated from few doses,IARS; CATDS: 8.0761213761314007E-3,1860 nM
COc1ccc(-c2cc3c(N)ncnc3o2)cc1 [GW642138X],potency estimated from few doses,NNT; CATDS: 0.135417913174183,1070 nM
COc1cc(Nc2nccc(-c3cnn4ncccc34)n2)cc(OC)c1 [GW801372X],potency estimated from few doses,MCM5; CATDS: 1.9115246172466901E-2,1390 nM
CC(C)Nc1cc(-c2ccc3c(N)n[nH]c3c2)nc(N)n1 [GSK2221681A],potency estimated from few doses,CDC42; [1],1530 nM
Cc1ccccc1-n1ncc(C(=O)c2ccccc2)c1N [RO1151248-000],potency estimated from few doses,PRKACG; CATDS: 2.9121921896178699E-2,613 nM
O=C1N=C(NCc2c(Cl)cccc2Cl)S/C1=C\c1ccc2ncccc2c1 [RO4600445-000],potency estimated from few doses,ADK; CATDS: 0.24369856841726101,1350 nM
COc1cc(Nc2nccc(N3CCC(NC(=O)c4cccc(NC(C)=O)c4)C3)n2)cc(OC)c1OC (stereo not shown) [GSK1379754A],potency estimated from few doses,"PKM; compound concentrations: 100 nM and 1000 nM (sheet 'Samples'), CATDS: 8.1586836054847095E-2",1900 nM
CCn1c(-c2cccnc2O)nc2cnccc21 [SB-736715],potency estimated from few doses,"EIF2AK1; compound concentrations: 100 nM and 1000 nM (sheet 'Samples'), CATDS: 1.2624621535744099E-2",1920 nM
O=C1N=C(NCc2cccs2)O/C1=C\c1ccc2ncccc2c1 [RO4624208-000],potency estimated from few doses,ADK; CATDS: 4.98118638137824E-2,1390 nM
CCn1c(-c2nonc2N)nc2c(C#CC(C)(C)O)nc(O[C@@H](CN)c3ccccc3)cc21.O=C(O)C(F)(F)F [GSK1007102B],potency estimated from few doses,EIF2AK1; [1],996 nM
CCN(CC)Cc1ccc(Nc2nccc(-c3cnn4ncccc34)n2)cc1 [GW780056X],potency estimated from few doses,MTHFD1; CATDS: 2.2377842490129501E-2,921 nM
Cl.Cl.NC(CNC(=O)c1cc(Br)c(-c2ccnc3[nH]ccc23)s1)c1ccccc1.NC(CNC(=O)c1cc(Br)c(-c2ccnc3[nH]ccc23)s1)c1ccccc1 (stereo not shown) [GSK1322949A],potency estimated from few doses,"CDC42; compound concentrations: 100 nM and 1000 nM (sheet 'Samples'), CATDS: 2.9749426965709602E-2",1240 nM
same,potency estimated from few doses,GALK1; CATDS: 2.6759379349231501E-2,1600 nM
same,potency estimated from few doses,MCM5; CATDS: 2.5853375360702799E-2,1760 nM
same,potency estimated from few doses,MTHFD1; CATDS: 2.96394051410106E-2,1250 nM
same,potency estimated from few doses,"RAB5C; compound concentrations: 100 nM and 1000 nM (sheet 'Samples'), CATDS: 2.6344655895194399E-2",1670 nM
CS(=O)(=O)Nc1cccc(-c2ccc3c(NC(=O)C4CC4)n[nH]c3c2)c1 [SB-742864],potency estimated from few doses,GALK1; CATDS: 0.105390971488214,1820 nM
same,potency estimated from few doses,"NME2;NME2P1; compound concentrations: 100 nM and 1000 nM (sheet 'Samples'), CATDS: 0.103585369709675",1910 nM
Cl.Nc1nc(-c2ccc3c(c2)C(=Cc2cc(Br)c(O)c(Br)c2)C(=O)N3)cs1 [GW407323A],potency estimated from few doses,NNT; CATDS: 3.26521392467971E-2,987 nM
NS(=O)(=O)c1ccc(N/N=C2\C(=O)Nc3ccc4ncccc4c32)cc1 [GW305178X],potency estimated from few doses,PRKACG; CATDS: 4.9106390332169098E-2,1030 nM
COc1ccc(Nc2nccc(NCCNC(=O)Nc3cc(C)ccc3C)n2)cc1 [GSK1379899A],potency estimated from few doses,IARS; CATDS: 4.14736343029877E-2,1920 nM
Nc1nc(-c2ccc3c(N)n[nH]c3c2)cc(N2CCCC(NC(=O)c3ccccc3)C2)n1 (stereo not shown) [GSK2286775B],potency estimated from few doses,RAB5C; [1],1520 nM
Cl.Cl.NCC(NCc1ccc(-c2ccnc3[nH]ccc23)s1)c1ccccc1.NCC(NCc1ccc(-c2ccnc3[nH]ccc23)s1)c1ccccc1 (stereo not shown) [GSK1321565A],potency estimated from few doses,PKM; [1],2050 nM
